Compound activity deposited in PubChem by Sanford-Burnham Center for Chemical Genomics.
CYP2C19 activ – activators of human cytochrome P450 2C19; recombinant CYP2C19, luciferin-H EGE luminescence; active compounds read high; 0 = fully inhibited enzyme, 1 = untreated enzyme; 96,000 tested, under 10 active; AID 1025; activation factor at 5 µM;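 active = activation factor of at least 2 at 5 µM in the primary screen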;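 also: 0 = wells with 2.5 mM tranylcypromine and 1 = vehicle-only wells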
CYP2C9 act – activators of human CYP2C9; recombinant CYP2C9, luciferin-H conversion, luminescence; active compounds read high; factor 1 = untreated enzyme, 0 = blocked; 1.4% of 96,000 active; P11712; AID 1024; activation factor at 5 µM;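 active = activation factor of 2 or more for CYP2C9 at a 5 µM dose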;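 also: 0 = sulfaphenazole-blocked wells and 1 = vehicle-only wells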
Target sequence (P11712 whole entry, looked up): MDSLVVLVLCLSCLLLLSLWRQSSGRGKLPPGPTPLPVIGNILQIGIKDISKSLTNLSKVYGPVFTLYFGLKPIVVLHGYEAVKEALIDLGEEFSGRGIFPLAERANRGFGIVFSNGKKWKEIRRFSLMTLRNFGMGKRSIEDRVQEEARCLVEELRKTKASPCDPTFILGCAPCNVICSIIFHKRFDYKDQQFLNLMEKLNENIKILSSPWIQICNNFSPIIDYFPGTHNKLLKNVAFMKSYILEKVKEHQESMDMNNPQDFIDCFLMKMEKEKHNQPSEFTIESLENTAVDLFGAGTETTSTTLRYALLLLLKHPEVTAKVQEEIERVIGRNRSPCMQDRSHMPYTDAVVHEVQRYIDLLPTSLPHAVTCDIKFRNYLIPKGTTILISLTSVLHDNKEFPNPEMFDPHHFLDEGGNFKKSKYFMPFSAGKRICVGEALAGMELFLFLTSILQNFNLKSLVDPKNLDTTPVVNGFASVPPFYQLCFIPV
CYP2C19 inhib – inhibitors of human CYP2C19; CYP2C19 Supersomes, luciferin-H EGE luminescence, 30 min; P33261; 21% of 96,000 active; AID 778; inhibition, % at 5 µM;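 active = CYP2C19 inhibition above a set limit at 5 µM in the primary screen, cut at about 50% in these data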;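 also: plate controls were negative control wells for no effect and 2.5 mM tranylcypromine positive control for full effect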
CYP2C9 inhib – human CYP2C9 inhibition | CYP2C9 Supersomes, luciferin-H conversion, luminescence | 20% of 96,000 active | inhibition, % at 5 µM | P11712;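 active = blocking of liver enzyme CYP2C9 beyond about 50% at 5 µM, limit read from the data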
Starred values were filed as active, the others as inactive. Hits are enriched below; roughly 31% of the tested compounds scored in any of these assays.

SMILES	CYP2C19 activ	CYP2C9 act	CYP2C19 inhib	CYP2C9 inhib
O=C(CN(Cc1ccccc1)S(=O)(=O)c1ccccc1)N/N=C/c1ccccc1[N+](=O)[O-]	0.6	0.3	42	65*
Cc1nn(-c2ccccc2)c(Cl)c1C1C(C#N)=C(N)Oc2n[nH]c(C)c21 (stereo not given)	0.2	0.2	83*	78*
CCc1ccc(OCC(=O)NCCOc2ccccc2)cc1	0.7	0.5	30	50*
Cc1ccccc1OCCNC(=S)Nc1ccccc1	0.3	0.9	70*	9
COC(=O)c1ccccc1NC(=O)C1CCCN(S(=O)(=O)c2ccc(OC)cc2)C1 (stereo not given)	0.5	0.3	54*	73*
O=C(c1ccco1)N1CCN(S(=O)(=O)c2cccc(C(F)(F)F)c2)CC1	0.2	0.3	83*	71*
C=CCNC(=O)c1oc2ccc(S(=O)(=O)N(CC)CC)cc2c1C	0.8	0.5	24	47
COCc1[nH]nc2c1C(c1cc(OC)c(O)c(OC)c1)C(C#N)=C(N)O2 (stereo not given)	0.9	0.9	8	10
CN(C)Cc1c(O)ccc2oc(Cc3ccccc3)cc12	0.3	0.8	72*	23
N#C/C(=C/c1ccc(Sc2nc3ccccc3[nH]2)o1)c1ccccc1F	0.1	0.1	95*	90*
COCCNC(=O)C(c1ccc(F)cc1)N(CC1CCCO1)C(=O)CCC(=O)Nc1ccccn1 (stereo not given)	1.1	1.1	-14	-15
CC(C)(C)S(=O)(=O)c1c(C(=O)O)cccc1C(=O)O	1.2	1.2	-22	-20
COc1ccc(OCC(=O)O/N=C(\N)Cc2ccc(Cl)cc2Cl)cc1	0.9	1	10	0
CCOC(=O)C(NC(C)=O)(Nc1cccc(F)c1)C(F)(F)F (stereo not given)	0.5	0.8	47	15
O=C(COc1ccccc1)NCCSCc1ccco1	0.1	0.4	85*	63*
COC(=O)c1ccc(CSc2nnc(-c3ccncc3)n2Cc2ccccc2)o1	0.1	0.3	87*	74*
COCCCn1c(Cc2csc(Nc3cccc(Cl)c3)n2)nnc1SCC(=O)OC	0.1	0.2	87*	80*
CCN(CC)S(=O)(=O)c1ccc(C(=O)Nc2ccc(OCC(=O)N3CCOCC3)cc2)cc1	1	0.9	-1	10
COc1ccc(OC)c(/C=N\NC(=O)CSc2nnc(CCCc3ccc(OC)c(C)c3)o2)c1	0.4	0.3	64*	70*
C1CCc2c(nc3nnnn3c2NC2CCCC2)C1	0.9	0.8	7	16
COC(=O)Cn1cc(C(=O)c2ccco2)c2ccccc21	0.9	0.9	6	11
COc1ccc(-c2c(C#N)c(SCc3c(C)noc3C)nc3c2C(=O)CC(C)(C)C3)cc1	1	0.6	5	43
Cc1noc(C)c1CSc1nc2ccccc2s1	0.1	0.6	94*	39
O=C(N/C(=C\c1ccc(Br)cc1)c1nc2ccccc2[nH]1)c1ccco1	0.6	0.9	43	14
Cc1cc2nnc(SC3CCCCN(C(=O)c4ccc(F)cc4)C3=O)n2c2ccccc12 (stereo not given)	0.2	0.7	84*	29
SMILES	CYP2C19 activ	CYP2C9 act	CYP2C19 inhib	CYP2C9 inhib
COc1ccccc1OCC(=O)N/N=C1/SCC(=O)N1Cc1ccccc1	0.9	1.1	14	-9
Cc1ccc([N+](=O)[O-])cc1NC(=S)NC(=O)C(C)(C)C	0.4	0.2	59*	82*
CCCCNS(=O)(=O)c1cccc(S(=O)(=O)N2CCCC2)c1	0.7	0.6	32	38
O=C(Cc1nc(-c2ccc(Br)s2)cs1)NCCN1CCOCC1	0.2	0.7	77*	34
CCc1cccc(C)c1NC(=O)C1=C(C(=O)O)CCCC1	0.9	1.1	6	-15
O=C(CN1CCN(c2ccccn2)CC1)Nc1ccc(Oc2ccccc2)cc1	0.8	0.5	22	53*
C=CCC1c2cccc(C(=O)O)c2C(=O)N1c1ccc(Cl)cc1 (stereo not given)	1.3	0.6	-33	39
COc1c2occc2c(OC)c2c(=O)cc(C(F)(F)F)oc12	0.5	0.8	48	19
COc1ccc(-n2nc(C(=O)NCC(=O)NCc3ccc(F)cc3)c3ccccc3c2=O)c(OC)c1	0.8	0.5	20	51*
O=C(O)Cn1cc2c(n1)CCCC2	1	1	0	1
CC1=C(C(N)=O)C(c2cccnc2)n2nc(-c3cccc(Cl)c3)nc2N1 (stereo not given)	1	1	5	5
O=C1CCc2cc(S(=O)(=O)NC(Cc3ccccc3)C(=O)NCCC3=CCCCC3)ccc2N1 (stereo not given)	0.3	0.4	68*	61*
CCCOc1ccc(-c2cnc(N)s2)cc1	0.8	0.8	15	22
Clc1ccc(-c2noc(CCCc3ccccc3)n2)cc1	1	1.1	-2	-7
COc1ccccc1NC(=O)C1=C(C)Nc2nc(-c3cccs3)nn2C1c1cccnc1 (stereo not given)	0.8	0.6	16	43
Cc1cccc(CCNC(=O)CCc2c(C)nc3ncnn3c2C)c1	0.9	0.9	7	6
CCOc1ccc(S(=O)(=O)Nc2cc(OC)ccc2OC)cc1	0	0.4	100*	55*
CC(=O)C1=C(C)Nc2ncnn2C1c1cccc(OCc2ccccc2)c1 (stereo not given)	0.9	1.1	11	-13
CCOC(=O)N1CCN(S(=O)(=O)c2c(C)cc(C)cc2C)CC1	0.8	0.5	23	50*
CCOC(=O)C(CC)n1cnc2c(oc3ccccc32)c1=O (stereo not given)	0.9	0.8	14	20
Cc1ccc2[nH]c(=O)c(CN(CCCN3CCOCC3)Cc3nnnn3C3CCCC3)cc2c1	0.6	0.9	36	5
Cc1ccc2cc(CN(Cc3ccccc3)Cc3nnnn3C3CCCC3)c(=O)[nH]c2c1	0.1	0.2	87*	82*
N#CCCn1c(C2CCCCC2)nc2ccccc21	1.2	1.2	-18	-17
Cn1cc(SCC(=O)N2CCN(c3ccccc3)CC2)c2ccccc21	0	1	99*	4
O=C(O)c1ccc(C(=O)c2ccc3c(c2)C(=O)N(Cc2ccco2)C3=O)cc1	0.9	0.6	10	44
SMILES	CYP2C19 activ	CYP2C9 act	CYP2C19 inhib	CYP2C9 inhib
O=C1COc2ccc(C(=O)NCc3ccco3)cc2N1	1.1	1.2	-6	-15
COC(=O)[C@H](CCSC)NC(=O)Nc1ccc(OC)cc1OC	0.9	1.2	15	-24
O=C(O)CCCCCNC(=O)c1ccccc1	1	1.1	-2	-14
CC1CCCC(n2c(=S)[nH]c3ccccc3c2=O)C1C (stereo not given)	0.5	0.8	54*	15
COC(=O)c1cn(C(=O)c2ccc(Br)o2)c2ccccc12	0.8	0.8	16	24
COc1cc2c(cc1NS(=O)(=O)N1CCCCC1)oc1ccccc12	0.3	1.6	70*	-61
CCCCc1n[nH]c2c1/C(=N/O)CC(c1ccccc1)C2 (stereo not given)	0.6	0.8	40	18
COc1cc2c(cc1NC(=O)CCCN1C(=O)CCC1=O)oc1ccccc12	0.7	0.8	30	24
Cn1cnnc1SCC(=O)c1ccc2c(c1)OCO2	1	1.3	0	-27
CC(C)NC(=O)C(C)n1cccc1C(=O)c1ccccc1 (stereo not given)	0.8	0.5	18	55*
